Unmarked numbers belong to inactive results. Results filed as inconclusive are left out. A call without a number means that no potency is given here. Calls of active or inactive are those of the source. Calls follow the shape of the dose curve; as a rule, active = well fitted curve in the direction sought with a large enough effect; inconclusive = small, poorly fitted or top-dose-only effect, or another doubt; inactive = no such curve, though single readings can be large; an effect the other way counts as inactive or inconclusive.
Legend:
[1] = Cellular Toxicity (caspase-3) Mesangial (AID 660); conditions: mesangial cells, normalized: DMSO 0%, 100 µM tamoxifen 100%; at 91.7 µM (top of the series);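 also: combined caspase 3 and 7 activity read by Caspase-Glo luminescence; cells exposed to compound for 16 h before the caspase read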
Outline: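 Luminescent Caspase-Glo 3/7 readout (aminoluciferin substrate cleavage, 20 min RT) after 16 h compound exposure at 37 °C of normal human mesangial cells. Signal increase normalized between DMSO basal and 100 uM tamoxifen; Hill-equation AC50.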

[2] = Cellular Toxicity (caspase-3) SK-N-SH (AID 661);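 also: cells exposed to compound for 16 hours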
Outline: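 Luminescent Caspase-Glo 3/7 read-out after 16 hr compound exposure of SK-N-SH neuroblastoma cells at 37 °C. Signal increase normalized to DMSO (basal) and 10 uM staurosporine (100%); AC50 from Hill equation fits of qHTS concentration-response data.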

[3] = Cellular Toxicity (caspase-3) H-4-II-E (AID 663); conditions: H-4-II-E rat hepatoma, scaled: DMSO 0%, 100 µM tamoxifen 100%; at 92.2 µM (top of the series);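 also: cells exposed to compound for 16 hr before readout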
Outline: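 H-4-II-E rat hepatoma, 1500 cells/well, 5 hr settle at 37 °C; compound 16 hr, 37 °C, complete medium; Caspase-Glo 3/7, 20 min RT; luminescence. DMSO = 0%, 100 uM tamoxifen = 100%; Hill-equation AC50.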

[4] = Cellular Toxicity (caspase-3) Hek293 (AID 664); conditions: HEK293 caspase-3 activation, DMSO = 0%, 100 µM tamoxifen = 100%; at 92.2 µM (top of the series);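 also: cells exposed to compound for 16 h at 37 °C before readout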
Outline: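 Luminescent Caspase-Glo 3/7 readout (aminoluciferin release) in HEK293 cells after 16 h compound treatment, 37 °C. Normalization: DMSO = basal, 100 uM tamoxifen = 100% stimulation. Concentration-response fitted with standard Hill equation for AC50.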

[5] = Cellular Toxicity (caspase-3) N2a (AID 665);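 also: compound exposure lasted 16 h at 37 °C before readout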
Outline: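 Luminescent Caspase-Glo 3/7 readout in N2a mouse neuroblastoma cells after 16 h compound exposure at 37 °C. Signal scaled to DMSO (basal) and 10 uM staurosporine (100%). Concentration-response fitted with Hill equation for AC50.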

[6] = Cellular Toxicity (caspase-3) NIH 3T3 (AID 666)
Outline: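 NIH 3T3, 1000 cells/well, 5 hr settle then 16 hr compound at 37°C; Caspase-Glo 3/7, 20 min RT, luminescence. DMSO = basal, 100 uM tamoxifen = 100%. Hill-equation AC50, qHTS.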

[7] = Cellular Toxicity (caspase-3) Renal Proximal Tubule (AID 667); conditions: Potency: caspase-3 activation;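 also: cells exposed to compound for 16 hours at 37 °C before detection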
Outline: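 Luminescent caspase 3/7 signal from peptide-aminoluciferin cleavage measures apoptosis in freshly isolated rat kidney proximal tubule cells after 16 h compound exposure. Concentration-response data are normalized to DMSO and 10 uM staurosporine, and AC50 values come from Hill equation fits.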

[8] = Cell Viability - LYMP2-001 (AID 921);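 also: cells exposed to compound for 24 h at 37 °C; nearly all actives have a fitted effect of over 70% in size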
Outline: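 CellTiter-Glo luminescence (intracellular ATP) after 24 hr compound exposure at 37 C, 2500 lymphoblastoid cells/well in complete medium. AC50 fitted with standard Hill equation; tetraoctylammonium bromide positive control.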

[9] = biological target: Cytochrome P450 3A4 (Homo sapiens) (UniProt P08684); test: qHTS Assay for Activators of Cytochrome P450 3A4 (AID 885); also: nearly all actives have a fitted effect of over 65% in size
Outline: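 Activators are scored by enhanced luminescence from CYP3A4 conversion of luciferin-PPXE (25uM, equal to KM) to luciferin, after 60 min at RT with an NADPH-regenerating system.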

[10] = biological target: Cytochrome P450 3A4 (Homo sapiens) (UniProt P08684); test: qHTS Assay for Inhibitors and Substrates of Cytochrome P450 3A4 (AID 884); also: nearly all actives have a fitted effect of over 50% in size; also: potency is read from the fitted curve at half-maximal effect
Outline: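 Luminescent readout of luciferin produced by CYP3A4 (20 nM) dealkylation of Luciferin-PPXE, 25 uM (its KM). NADPH-driven reaction ran 60 min at RT after 10 min compound preincubation; data scaled to 57 uM ketoconazole as 100% inhibition.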

Sequence of Cytochrome P450 3A4 (Homo sapiens) (P08684 whole entry, looked up): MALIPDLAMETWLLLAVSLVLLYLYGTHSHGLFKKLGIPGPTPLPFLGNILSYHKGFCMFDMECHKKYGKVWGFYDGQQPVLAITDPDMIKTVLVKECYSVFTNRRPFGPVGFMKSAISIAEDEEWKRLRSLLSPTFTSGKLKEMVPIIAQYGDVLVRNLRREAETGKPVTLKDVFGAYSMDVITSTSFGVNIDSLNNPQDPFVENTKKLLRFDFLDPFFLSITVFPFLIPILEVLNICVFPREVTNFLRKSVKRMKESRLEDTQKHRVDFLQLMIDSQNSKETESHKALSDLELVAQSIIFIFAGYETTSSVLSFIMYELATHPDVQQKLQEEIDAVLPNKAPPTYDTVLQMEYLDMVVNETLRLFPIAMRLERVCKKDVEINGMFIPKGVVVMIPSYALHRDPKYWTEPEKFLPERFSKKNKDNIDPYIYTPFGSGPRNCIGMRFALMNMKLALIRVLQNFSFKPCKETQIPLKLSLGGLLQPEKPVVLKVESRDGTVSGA

SMILES | caspase-3 activation [1] | outcome [2] | caspase-3 activation [3] | caspase-3 activation [4] | outcome [5] | outcome [6] | Potency [7] | Potency [8] | outcome [9] | Potency [10]
O=C(O)c1ccccc1C(=O)O | 1.74% | inactive | -0.105% | 3.14% | inactive | inactive | inactive | inactive | – | –
Cc1c(C(=O)O)cccc1[N+](=O)[O-] | -0.447% | inactive | -0.261% | 1.44% | inactive | inactive | inactive | inactive | – | –
Cc1ccc(S(=O)(=O)NC2CCCCC2)cc1 | 0.471% | inactive | -0.0757% | 2.22% | inactive | inactive | inactive | inactive | inactive | –
COC(=O)CC#N | 0.486% | inactive | 1.64% | 0.82% | inactive | inactive | inactive | inactive | – | –
CC(C=O)Cc1ccc(C(C)(C)C)cc1 (configuration not stated) | 0.925% | inactive | 0.297% | -0.395% | inactive | inactive | inactive | inactive | – | inactive
CC(=O)C1(C)CC2=C(CCCC2(C)C)CC1C (configuration not stated) | 1.57% | inactive | 1.88% | 2.01% | inactive | inactive | inactive | inactive | – | –
CCC1CO1 (configuration not stated) | 0.872% | inactive | 2.93% | -0.425% | inactive | inactive | inactive | inactive | – | –
Cc1ccc2nc(-c3ccc(N)cc3)sc2c1S(=O)(=O)O | -3.9% | inactive | -4.87% | -8.94% | inactive | – | inactive | – | inactive | –
Cc1ccc2ncccc2c1 | 0.979% | inactive | 0.47% | 0.475% | inactive | – | inactive | inactive | – | inactive
C=Cc1ccc(C=C)cc1 | -0.657% | inactive | -0.942% | 0.511% | – | inactive | inactive | – | – | inactive
O=C(Cl)c1ccccc1[N+](=O)[O-] | -1.02% | inactive | 1.33% | 1.55% | inactive | – | inactive | inactive | – | inactive
CCCCCCCCN | -0.125% | inactive | 0.977% | 0.408% | inactive | inactive | inactive | inactive | – | –
c1ccc2n[nH]nc2c1 | 0.6% | inactive | -0.743% | 1.96% | inactive | – | inactive | inactive | – | –
COc1ccc(N)c(OC)c1 | 0.311% | inactive | 1.91% | -1.28% | inactive | – | inactive | inactive | inactive | –
O=C1C=CCCC1 | -1.96% | inactive | 0.0441% | 3.14% | inactive | – | inactive | inactive | – | inactive
CCC=O | -0.374% | inactive | 0.94% | 1.43% | – | inactive | inactive | – | – | inactive
C=Cc1ccccn1 | 2.96% | inactive | 1.92% | 3.43% | inactive | – | inactive | – | – | –
Cc1ccccc1C(=O)O | -0.934% | inactive | -0.229% | -3.25% | – | inactive | inactive | – | – | inactive
CC#N | 1.61% | inactive | 0.385% | 1.27% | inactive | inactive | inactive | inactive | – | –
O=Cc1ccc(C(=O)O)cc1 | 0.146% | inactive | -0.315% | -1.79% | inactive | – | inactive | inactive | – | inactive
CCCCCCCCCCCCOCC1CO1 (configuration not stated) | 1.85% | inactive | 3.02% | 2.47% | inactive | – | inactive | inactive | – | –
CCNS(=O)(=O)c1ccc(C)cc1 | -0.106% | inactive | -1.14% | -2.66% | inactive | – | inactive | – | – | inactive
O=C1NC(=O)c2cc([N+](=O)[O-])ccc21 | -0.781% | inactive | -0.832% | -0.133% | inactive | – | inactive | inactive | inactive | 15.8 µM (active)
Cc1ccc(C)cc1 | -0.809% | inactive | 1.14% | -2.53% | inactive | – | inactive | inactive | – | inactive
C[C@@H]1CC2(OC[C@]3(C)O[C@H]23)O[C@H]2C[C@@]3(C)[C@@H]4CC[C@H]5C(C)(C)C(O[C@@H]6OC[C@@H](O)[C@H](O)[C@H]6O)CC[C@@]56C[C@@]46CC[C@]3(C)[C@@H]12 (some centres not stated) | 2.15% | inactive | 2.6% | 3.04% | inactive | – | inactive | inactive | – | inactive
c1ccc2c(c1)Oc1ccccc1S2 | -0.346% | inactive | -0.0621% | -0.379% | inactive | – | inactive | inactive | – | inactive

Reference: PubChem BioAssay (NCATS)
